# Assay outcomes as filed in PubChem BioAssay.
# Dicer processing = inhibitors of Dicer pre-microRNA processing, primary screen, biochemical, cat-ELCCA, chemiluminescence. Endoribonuclease Dicer (Homo sapiens), Q9UPY3. cat-ELCCA pre-miR-21 Dicer processing; active compounds read high. z-score at 25 µM. 47,000 compounds, 6% hits. AID 1347074, 2019; in the data active means z-score above about 3, passing the limit was not always enough;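 further: plate controls were vehicle for no effect and no enzyme for full effect; higher signal means more uncleaved substrate so more Dicer inhibition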
# * hit, by the source's call. The full list was thinned out, with hits kept by preference.
SMILES,Dicer processing
O=C(O)c1ccccc1NS(=O)(=O)c1ccc2c3c(cccc13)C(=O)S2,-0.85
Cc1cccc(Nc2nc(-c3c(C)nc4ccccn34)cs2)c1,4.6*
O=C1CCCc2c1cnc1[nH]n(-c3ccccc3)c(=O)c21,1.1
Cc1cc(=O)n2ncnc2n1CC(=O)N/N=C/c1ccc([N+](=O)[O-])cc1,0.64
CC(C)OCC(O)Cn1c(NCc2ccco2)nc2c1c(=O)[nH]c(=O)n2C (centres undefined),3.9*
CS(=O)(=O)c1sc(C#N)c2c1C(=O)CCC2,0.08
CCCOC(=O)CCCN1C(=O)S/C(=C/c2ccc(OC)cc2)C1=S,0.59
Cc1ccc(CNc2nc3ccccc3n2CCN2CCOCC2)cc1,1.6
COc1ccc(CCN=Cc2ccc(Oc3nccc(C(F)(F)F)n3)cc2)cc1OC,0.19
Cc1ccc(S(=O)(=O)Nc2cc(Cl)c(O)c3ncccc23)cc1,8.6*
CCn1ccnc1C(O)c1ccc(OC)c(OC)c1 (centres undefined),1.4
Cc1cc(C)nc(NC(=O)CN2C(=O)C3CCCCC3C2=O)n1 (centres undefined),1.6
Cc1ccc(N2CCn3c2nc2c3c(=O)n(CC(=O)O)c(=O)n2C)cc1,0.75
CC(C)C1C(=O)CC(c2ccccc2)NC1c1ccccc1 (centres undefined),0.45
Cc1cccn2cc(-c3cccc(S(=O)(=O)N4CC(C)OC(C)C4)c3)nc12 (centres undefined),-0.05
Cc1nc2c([nH]1)c(=O)n(C)c(=O)n2Cc1ccco1,-0.88
CS(=O)(=NS(=O)(=O)c1ccc(Cl)c(Cl)c1)c1ccccc1 (centres undefined),-2.2
COC(=O)CS/C(=C(\C=N\O)c1ccccc1)C(F)(F)F,1.3
Cc1cccc(Cl)c1/C=N/NC(=O)Cc1csc(-c2ccccc2)n1,-0.38
CCOC(=O)c1sc(SCc2c(Cl)cccc2Cl)c2c1CC(C)(C)CC2=O,-2.9
O=C(NCC1c2ccccc2CCN1C(=O)CN1CCOCC1)C1CCCCC1 (centres undefined),4.5*
CN(n1cnc2ccsc2c1=O)S(=O)(=O)c1ccc(Cl)cc1,0.02
O=C(/C=C/c1cccs1)NC(=S)Nc1ccc(S(=O)(=O)Nc2cc(F)ccc2F)cc1,0.56
COc1ccc(Br)cc1C1CC(=O)c2c(ccc3ccccc23)N1 (centres undefined),3.3*
Cc1csc(NC(=O)C(F)(F)F)c1C(N)=O,-1.1
SMILES,Dicer processing
Oc1ccc(F)cc1-c1ccnc2cc(-c3ccccc3)nn12,6
COc1cccc(C(Nc2ccccn2)c2ccc3ccc(C)nc3c2O)c1OC (centres undefined),0.22
CC(C)(C)SCCNC(=O)c1ccco1,0.35
Cc1nnsc1-c1nnc(SCC(=O)N(c2ccccc2)C2CCCCC2)n1C1CC1,0.02
CC(C)(C)c1cc(C(=O)O)nn1-c1ccccc1,0.69
COC(=O)c1cc(C2C(C#N)=C(C)NC3=C2C(=O)CC(C)(C)C3)c(OC)cc1OC (centres undefined),-0.56
COc1nc(NCC(C)C)nc(Oc2ccc(=O)n(C)n2)n1,-0.95
Cc1ccc(C)n1-c1ccc(Br)cc1C(=O)O,8.8
CC(C)c1ccc(NC2(C(N)=O)CCCCC2)cc1,-0.27
COc1ccc(OC(C)C(=O)Nc2ncn[nH]2)cc1 (centres undefined),0.52
CCOC(=O)c1c(N)oc2c(-c3ccc(C)cc3)c3c(C(=O)OCC)c(N)oc3cc12,-1.6
COC(=O)c1cccc(NC(=O)NCc2ccccc2)c1C,0.6
COc1ccccc1N1C(=O)C2C(c3ccc(Cl)cc3)OC3(C(=O)c4ccccc4C3=O)C2C1=O (centres undefined),0.68
COc1cccc(C2CC(=O)Nc3nc(N)[nH]c(=O)c32)c1 (centres undefined),-0.75
CCc1c(C)nc(N2CCN(Cc3ccc4c(c3)OCO4)CC2)[nH]c1=O,3.9*
CCN1C(=O)C2(/C(=C(/O)c3ccc4c(c3)CC(C)O4)C(=O)C(=O)N2CCN(C)C)c2ccccc21 (centres undefined),-1.6
Cc1ccc(C)n1-c1ccc(O)c(C(=O)O)c1,33*
O=C(CSc1nnc2scc(-c3ccccc3)n12)Nc1nsc(-c2ccccc2)n1,0.12
Fc1ccc(NC(=S)Nc2ccccc2)cc1,-0.31
CCOC(=O)C(NC(C)=O)(Nc1cccc(C)n1)C(F)(F)F (centres undefined),-1.4
O=c1oc(-c2cccs2)nc2ccccc12,-0.19
COCCn1c(-c2ccc(F)cc2)cnc1NCc1ccccc1,-0.33
O=C1C2ON(c3ccccc3)C(c3ccccc3O)C2C(=O)N1c1ccc(Br)cc1 (centres undefined),3.4*
COC(=O)CSc1nc(NC(C)=O)nc(C)c1Br,3.1*
CN(C)CCCOC(=O)c1cc2ccccc2o1,0.59
SMILES,Dicer processing
O=C(Cn1cc(C(=O)c2ccco2)c2ccccc21)Nc1ccc(Cl)cc1,-0.83
CCCCCCCSc1nc2c(c(=O)[nH]c(=O)n2C)n1C,0.75
Cc1onc(-c2ccccc2)c1N1C(=O)CCN(Cc2ccccc2)C1=O,-1.9
CCC(C)C(NC(=O)C(NC(=O)OCc1ccccc1)C(C)C)C(=O)O (centres undefined),0.42
O=C1CC(CSc2nnnn2-c2ccccc2)=NN1c1nc2ccccc2[nH]1,-2.3
COCCCNC(=O)Cn1cnc2c1c(=O)n(C)c(=O)n2C,1.6
